Source: PubChem BioAssay (NCATS)
Results filed as inconclusive are left out. Activity calls are given as the source filed them. The call rests on the fitted dose curve; in most records, active means well fitted cell-killing curve with a large enough effect; inconclusive means small, poorly fitted or top-dose-only effect, or effect the other way; inactive means no such curve, though single readings can be large or run the other way.
Potency means the concentration at half of the fitted maximal effect.

Assay: Quantitative High-Throughput drug screen in 47 multiple myeloma cell lines against the NCATS MIPE library collection: OPM1_PLB cell viability assay (AID 1918989); further: nearly all actives have a fitted effect of over 40% in size
Details: CellTiter-Glo, 48 h; series mostly up to 45.8 µM
Description: PI: Beverly A. Mock Ph.D.
Laboratory of Cancer Biology and Genetics,
Center for Cancer Research, National Cancer Institute,
National Institute of Health, Bethesda, Maryland
Drug resistance and disease progression are common in multiple myeloma (MM) patients, underscoring the need for new therapeutic combinations. […] We hypothesized that effective combinations would reduce MYC expression and enhance p16 activity. […] These preclinical data identify potentially useful drug combinations for evaluation in drug-resistant MM and reveal potential mechanisms of combined drug sensitivity.
Described herein is the primary MIPE qHTS used to cherrypick compounds. Validated compounds were then further tested for potential synergistic activiy.
[1] Peat TJ, Gaikwad SM, Dubois W, Gyabaah-Kessie N, Zhang S, Gorjifard S, Phyo Z, Andres M, Hughitt VK, Simpson RM, Miller MA, Girvin AT, Taylor A, Williams D, D'Antonio N, Zhang Y, Rajagopalan A, Flietner E, Wilson K, Zhang X, Shinn P, Klumpp-Thomas C, McKnight C, Itkin Z, Chen L, Kazandijian D, Zhang J, Michalowski AM, Simmons JK, Keats J, Thomas CJ, Mock BA. Drug combinations identified by high-throughput screening promote cell cycle transition and upregulate Smad pathways in myeloma. Cancer Lett. 2023 Aug 1;568:216284. doi: 10.1016/j.canlet.2023.216284. Epub 2023 Jun 24. PMID: 37356470; PMCID: PMC10408729.
SEQUENCE No. (e.g., 1, 2, 3, etc.); […] (e.g., Cells, Incubation, Reagent, etc.); VALUE and DESCRIPTION.
1; Cells; 5 uL; white, solid bottom 1536-well Greiner assay plate.
2; Compounds; 23 nL; Kalypsis pin tool (Wako USA) equipped with a 1536-well pin head to transfer to the assay plates.
3; Incubation; 48 hours; 37C incubation.
4; Reagent;5uL; CellTiter Glo (Promega).
5; Detector; 425V; Luminescence; Viewlux PerkinElmer.
NOTES (numbers refer to Sequence numbers above)
1. The cell-based screening methods employed in this study were like those previously published. Briefly, the corresponding myeloma cell lines were screened in 1,536-well plates with 500 cells, 5-uL per well for inhibition of cell viability (assessed by measuring ATP levels with CellTiterGlo).
2. NCATS MIPE 4.0 library of approved and investigational drugs were added using the Kalypsis pin tool. Wells treated with DMSO only for 100% viability and media only for 0% viability were used as controls.
3. The assay plates were covered and incubated for 48 hours in a 37C, 5% CO2 incubator with controlled humidity.
4. After 48 hours, CellTilter-GloTM luminescent substrate mix (Promega) reagent was added to the assay plate and plates we incubated for 5 min at room temperature.
5. Signal was measured as median relative luminescence units on a ViewLux (PerkinElmer) multiplate reader.
[1] Heske CM, Davis MI, Baumgart JT, Wilson K, Gormally MV, Chen L, Zhang X, Ceribelli M, Duveau DY, Guha R, Ferrer M, Arnaldez FI, Ji J, Tran HL, Zhang Y, Mendoza A, Helman LJ, Thomas CJ. Matrix Screen Identifies Synergistic Combination of PARP Inhibitors and Nicotinamide Phosphoribosyltransferase (NAMPT) Inhibitors in Ewing Sarcoma. Clin Cancer Res. 2017 Dec 1;23(23):7301-7311. doi: 10.1158/1078-0432.CCR-17-1121. Epub 2017 Sep 12. PMID: 28899971; PMCID: PMC6636827.
In the case of `O=C(Nc1cn[nH]c1-c1nc2ccc(CN3CCOCC3)cc2[nH]1)NC1CC1`, the Potency is reported as 1660 nM (active).
In the case of `Nc1ncnc2c1c(-c1cccc(OCc3ccccc3)c1)cn2C1CC(CN2CCCC2)C1` (stereo not given), the Potency is reported as 5900 nM (active).
For `CNC(=O)c1cc(Oc2ccc(NC(=O)Nc3cc(C(C)(C)C)nn3-c3ccc4ncccc4c3)c(F)c2)ccn1`, the Potency was 5260 nM (active).
With `CN(C)CCCN=c1c2ccccc2n(C)c2[nH]c(=O)n(C)c(=O)c12` the Potency was 6620 nM (active).
In the case of `Cc1cc(Nc2nc(N[C@@H](C)c3ccc(F)cc3)c(C#N)cc2F)n[nH]1`, the Potency is reported as 1320 nM (active).
For `Cc1ccc(NC(=O)C2(c3ccc4c(c3)OC(F)(F)O4)CC2)nc1-c1cccc(C(=O)O)c1`, the Potency was 148 nM (active).
With `CC(C)Nc1cc(C(F)(F)F)cc2nc(NC(=O)c3cccnc3)nn12` the Potency was “inactive”.
In the case of `O=C(c1ccc(Nc2nccc(-c3cc4ccccc4s3)n2)cc1)N1CCC(N2CCCC2)CC1`, the Potency is reported as 5260 nM (active).
With `O=C(C=Cc1cccc(S(=O)(=O)Nc2ccccc2)c1)NO` the Potency was 1910 nM (active).
For `C[C@H]1C[C@@H]2[C@@H]([C@@H](O)C[C@@]3(C)[C@H]2CC[C@]3(O)C(=O)CO)[C@@]2(C)C=CC(=O)C=C12`, the Potency was “inactive”.
With `O=C(NCCS(=O)(=O)c1ccc(C(F)(F)F)cn1)c1ccc(Cl)cc1` the Potency was “inactive”.
With `Cc1[nH]c2ccccc2c1CCNCc1ccc(C=CC(=O)NO)cc1` the Potency was 26.4 nM (active).
With `CCc1c2c(nc3ccc(O)cc13)-c1cc3c(c(=O)n1C2)COC(=O)[C@]3(O)CC` the Potency was 935 nM (active).
In the case of `C#Cc1cccc(Nc2ncnc3cc(OC)c(OCCCCCCC(=O)NO)cc23)c1`, the Potency is reported as 264 nM (active).
For `CC(C)C[C@H](NC(=O)CNC(=O)c1cc(Cl)ccc1Cl)B(O)O`, the Potency was 46.9 nM (active).
In the case of `C1=CCOCc2cc(ccc2OCCN2CCCC2)Nc2nccc(n2)-c2cccc(c2)OCC1`, the Potency is reported as 3320 nM (active).
In the case of `CN1CCN(Cc2ccc(NC(=O)Nc3ccc(Oc4cc(NC(=O)C5CC5)ncn4)cc3)cc2C(F)(F)F)CC1`, the Potency is reported as 166 nM (active).
With `CCCCc1nc2cc(C=CC(=O)NO)ccc2n1CCN(CC)CC` the Potency was 148 nM (active).
With `CC(C)[C@H](C(=O)Nc1ccc(C(=O)NO)cc1)c1ccccc1` the Potency was 469 nM (active).
For `Cc1cn2c(-c3cn[nH]c3)cnc2c(Nc2ccc(C(=O)N3CCNCC3)cc2F)n1`, the Potency was 18700 nM (active).
In the case of `O=C(C=Cc1c(C(=O)O)[nH]c2cc(Cl)cc(Cl)c12)Nc1ccccc1`, the Potency is reported as “inactive”.
For `O=C(Nc1nc2cccc(-c3ccc(CN4CCS(=O)(=O)CC4)cc3)n2n1)C1CC1`, the Potency was 14800 nM (active).
For `OCCCNc1cc(-c2ccnc(Nc3cccc(Cl)c3)n2)ccn1`, the Potency was 46.9 nM (active).
For `Nc1nc(NCCNc2ncc(-n3ccnc3)c(-c3ccc(Cl)cc3Cl)n2)ccc1[N+](=O)[O-]`, the Potency was 5260 nM (active).
In the case of `Cc1cn2cc(C(=O)N(C)CCO)cc(N[C@@H]3CCOc4cccc(C)c43)c2n1`, the Potency is reported as “inactive”.
For `CN(C)CC=CC(=O)Nc1cc2c(Nc3ccc(F)c(Cl)c3)ncnc2cc1O[C@H]1CCOC1`, the Potency was 3720 nM (active).
With `COc1cc(-c2nn(C3CCC(N4CCN(C(C)=O)CC4)CC3)c3ncnc(N)c23)ccc1NC(=O)c1cc2ccccc2n1C` (stereo not given) the Potency was 2640 nM (active).
In the case of `O=C(O)C1(Cc2cccc(Nc3nccs3)n2)CCC(Oc2cccc(Cl)c2F)CC1` (stereo not given), the Potency is reported as 332 nM (active).
With `Cc1cc(Nc2cc(CN3CCOCC3)c3nc(C)c(Cc4ccc(Cl)cc4F)n3n2)n[nH]1` the Potency was 16600 nM (active).
For `O=C(Nc1ncc(-c2cc(C(F)F)nn2-c2c(Cl)cccc2Cl)s1)C1CC1`, the Potency was 418 nM (active).
With `COc1cc(C(C)C)c2c(c1)S(=O)(=O)N(COc1cc(=O)n3cccc(OCCN4CCCCC4)c3n1)C2=O` the Potency was 23500 nM (active).
In the case of `CNC(=O)c1ccc(N2C(=S)N(c3cnc(C#N)c(C(F)(F)F)c3)C(=O)C23CCC3)cc1F`, the Potency is reported as 2640 nM (active).
In the case of `CC(NCc1ccc2c(c1)nc(NC(=O)c1ccc(-c3cn[nH]c3)s1)n2CC(C)(C)O)C(C)(C)C` (stereo not given), the Potency is reported as 264 nM (active).
In the case of `Cc1nc(Nc2n[nH]c3c2CN(C(=O)N[C@H](CN(C)C)c2ccccc2)C3(C)C)c2sccc2n1`, the Potency is reported as 469 nM (active).
In the case of `CNC(=O)CN1CCC(Oc2cc3c(Nc4cccc(Cl)c4F)ncnc3cc2OC)CC1`, the Potency is reported as 33.2 nM (active).
In the case of `CC(=O)SC[C@@H](C)C(=O)N1CCC[C@H]1C(=O)N[C@@H](Cc1ccccc1)C(=O)O`, the Potency is reported as “inactive”.
With `Cc1c(Cn2c(C)nc3c(C(=O)O)cc(N4CCOCC4)cc32)cccc1C(F)(F)F` the Potency was 18700 nM (active).
With `N#CCNC(=O)c1ccc(-c2ccnc(Nc3ccc(N4CCOCC4)cc3)n2)cc1` the Potency was 11800 nM (active).
For `Cc1cc(N2CCOCC2)cc2[nH]c(-c3c(NC[C@@H](O)c4cccc(Cl)c4)cc[nH]c3=O)nc12`, the Potency was 469 nM (active).
In the case of `CC(C)c1cnn2c(NCc3ccccc3)cc(N[C@@H](CO)[C@H](O)CO)nc12`, the Potency is reported as 235 nM (active).
